# Values joined by “and” are separate entries in the source; they are usually repeats but may differ in a detail not shown here. Equal values may be shown once. Records with an inconclusive call do not appear. A call without a number means that no potency is given here. Unmarked numbers belong to inactive results. Active and inactive are the calls of the source. Calls follow the shape of the dose curve; as a rule, active = well fitted cell-killing curve with a large enough effect in the repeat runs; inconclusive = weak or mixed curves, or effect the other way; inactive = flat fitted curve, though single readings scatter.
# What was measured:
# [1] = cAMP Responsive Elements (CRE) small molecule antagonists, cell-based qHTS assay: qHTS cell viability counter screen (AID 2060913); also: nearly all actives have a fitted effect of over 40% in size
# Method in brief: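 Cytotoxicity counter screen multiplexed with the CRE-bla antagonist read: HEK293T cells in DMEM with dialyzed FBS and 25 mM HEPES were treated 3 hrs under 0.25 uM final NKH477, then viability measured by CellTiter-Glo luminescence.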
# [2] = cAMP Responsive Elements (CRE) small molecule agonists, cell-based qHTS assay: qHTS cell viability counter screen (AID 2060914);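 also: viability read after 3 h of compound exposure; nearly all actives have a fitted effect of over 50% in size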
# Method in brief: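 CRE-bla HEK293T cells in 10% dialyzed FBS medium were exposed to compounds for 3 h at 37C after 18 h plating. CellTiter-Glo was then added in the same wells, and luminescence was read after 30 min at room temperature.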
# Potency is read from the fitted curve at half-maximal effect.
SMILES,Potency [1],Potency [2],"viability change, negative = cytotoxic [1]","activity change, negative = cytotoxicity [2]"
Clc1ccc(C(Cl)(Cl)Cl)cc1,inactive,inactive,–,–
O=C1CCCN1,inactive,inactive,–,–
CC(O)CN(CC(C)O)CC(C)O (configuration not stated),inactive,inactive,–,–
N#C/C(N)=C(/N)C#N,inactive,inactive,–,–
CCCCCCCCCCCCN=C(N)N,–,–,-6.77% [at 3.27 µM],-15.8% [at 3.27 µM]
Brc1ccccc1,inactive,inactive,–,–
NC(=O)OCCCc1ccccc1,inactive,inactive,–,–
C[N+](C)(C)CC(=O)O,inactive,inactive,–,–
C=C(Cl)CCl,inactive,inactive,–,–
Cc1cc(-c2cc(C)c(N)c(C)c2)cc(C)c1N,inactive,inactive,–,–
Cc1ccc(O)c(C)c1,inactive,inactive,–,–
CCOP(=O)(OCC)OP(=O)(OCC)OCC,inactive,inactive,–,–
CN1COCN(Cc2cnc(Cl)s2)/C1=N\[N+](=O)[O-],inactive,inactive,–,–
CCNc1nc(Cl)nc(NC(C)(C)C#N)n1,inactive,inactive,–,–
CCCCCCCCn1sccc1=O,54.6 µM (active) and 64.1 µM (active),43.4 µM (active),–,–
CCCCCCCCCCCCCCCCCC(=O)O,inactive,inactive,–,–
O=C(O)c1ccccn1,inactive,inactive,–,–
COc1cccc(C(=O)NN(C(=O)c2cc(C)cc(C)c2)C(C)(C)C)c1C,inactive,inactive,–,–

SMILES,Potency [1],Potency [2],"viability change, negative = cytotoxic [1]","activity change, negative = cytotoxicity [2]"
N#CN=C1SCCN1Cc1ccc(Cl)nc1,inactive,inactive,–,–
CCOc1cc(OP(=S)(OC)OC)nc(CC)n1,inactive,inactive,–,–
Cc1c(COC(=O)[C@@H]2[C@H](/C=C(\Cl)C(F)(F)F)C2(C)C)cccc1-c1ccccc1,inactive,inactive,–,–
CC[C@@H](CO)NC(=O)[C@@H]1C=C2c3cccc4c3c(cn4C)C[C@H]2N(C)C1,inactive,inactive,–,–
O=Cc1ccccc1,inactive,inactive,–,–
Cc1ccc(S(=O)(=O)N[C@@H](CCCCN)C(=O)CCl)cc1,inactive,inactive,–,–
Clc1ccc(CSC(Cn2ccnc2)c2ccc(Cl)cc2Cl)cc1 (configuration not stated),inactive,inactive,–,–
COc1ccc(O)c(C(C)(C)C)c1,inactive,inactive,–,–
Nc1c(Cl)cc([N+](=O)[O-])cc1Cl,inactive,inactive,–,–
CNC(=O)Oc1cccc2c1OC(C)(C)C2,inactive,inactive,–,–
[Cl-].[Cl-].[Sn+2],inactive,inactive,–,–
CCCCCCI,inactive,inactive,–,–
Nc1ccc([As](=O)(O)O)cc1,inactive,inactive,–,–
Clc1ccc2ccccc2c1,inactive,inactive,–,–
CCn1cc[n+](C)c1C,inactive,inactive,–,–
CCC#N,inactive,inactive,–,–
CC(C)(C)C(=O)Cl,inactive,inactive,–,–
c1ccc(NNc2ccccc2)cc1,inactive,inactive,–,–

# Reference: PubChem BioAssay (Tox21)
